Assay outcomes from PubChem.
Compounds with a hit are over-represented: about 31% of the library has one in this group of screens.
CYP2C19 act: activators of human cytochrome P450 2C19; 96,000 tested, under 10 active; recombinant CYP2C19, luciferin-H EGE luminescence; active compounds read high; 0 = fully inhibited enzyme, 1 = untreated enzyme; activation factor at 5 µM;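 active = activation factor of at least 2 at 5 µM in the primary screen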;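 note: 0 = wells with 2.5 mM tranylcypromine and 1 = vehicle-only wells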
PLAP act: activates human placental alkaline phosphatase; P05187; purified PLAP enzyme, luminescent substrate read-out; active compounds read high; activation fold at 20 µM; AID 696; actives 1.2% (n = 96,000); in the data active = activation fold above about 2
Target sequence (P05187 whole entry, looked up): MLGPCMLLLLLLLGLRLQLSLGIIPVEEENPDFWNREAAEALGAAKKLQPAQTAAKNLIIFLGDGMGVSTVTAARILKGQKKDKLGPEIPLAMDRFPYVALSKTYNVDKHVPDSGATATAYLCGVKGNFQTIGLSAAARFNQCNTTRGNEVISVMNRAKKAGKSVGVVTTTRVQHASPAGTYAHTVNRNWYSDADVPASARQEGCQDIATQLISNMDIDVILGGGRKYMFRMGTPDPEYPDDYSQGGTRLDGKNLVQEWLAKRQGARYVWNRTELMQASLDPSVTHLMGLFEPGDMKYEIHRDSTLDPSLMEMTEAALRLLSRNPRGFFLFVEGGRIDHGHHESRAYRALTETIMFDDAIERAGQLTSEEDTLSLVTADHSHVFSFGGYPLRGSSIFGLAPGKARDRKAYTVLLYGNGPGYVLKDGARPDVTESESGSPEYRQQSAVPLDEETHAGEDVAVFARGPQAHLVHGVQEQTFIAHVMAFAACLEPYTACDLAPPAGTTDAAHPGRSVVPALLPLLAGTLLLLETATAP
CYP2C9 activ: increases human cytochrome P450 2C9 activity; P11712; recombinant CYP2C9, luciferin-H conversion, luminescence; active compounds read high; factor 1 = untreated enzyme, 0 = blocked; activation factor at 5 µM; actives 1.4% (n = 96,000);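 active = activation factor of 2 or more for CYP2C9 at a 5 µM dose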;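 note: 0 = sulfaphenazole-blocked wells and 1 = vehicle-only wells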
CYP2C9 inh: blocks human cytochrome P450 2C9; P11712; CYP2C9 Supersomes, luciferin-H conversion, luminescence; inhibition, % at 5 µM; actives 20% (n = 96,000);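 active = blocking of liver enzyme CYP2C9 beyond about 50% at 5 µM, limit read from the data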
CYP2C19 inh: inhibitors of human CYP2C19. CYP2C19 Supersomes, luciferin-H EGE luminescence, 30 min. inhibition, % at 5 µM. actives 21% (n = 96,000). AID 778;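 active = CYP2C19 inhibition above a set limit at 5 µM in the primary screen, cut at about 50% in these data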;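 note: plate controls were negative control wells for no effect and 2.5 mM tranylcypromine positive control for full effect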
Active calls of the source: *; . = no result given.

SMILES	CYP2C19 act	PLAP act	CYP2C9 activ	CYP2C9 inh	CYP2C19 inh
CC(=O)C1=C(C)NC(SCC(N)=O)=C(C#N)C1c1cccs1 (stereo not given)	1	1	1	3.4	0.8
Cc1cc(Oc2ccccc2)nc(OCC#N)n1	0.7	1.2	1	1.9	31.8
O=C(NCC1CCCO1)C(c1cccnc1)N(C(=O)Cc1cccs1)c1cccnc1 (stereo not given)	1.2	1	1.2	-18.9	-17.2
CC1(C)CC(=O)c2c(n(-c3cccc4ccccc34)ccc2=O)C1	0.9	0.9	0.9	11.0	9.1
FCCCOc1ccc(-c2nccc(-c3ccc(Cl)cc3)n2)cc1	0.9	1.2	0.6	43.6	10.0
CS(=O)(=O)N(CC(=O)N1CCN(c2ccccc2F)CC1)c1cccc(C(F)(F)F)c1	0.9	0.9	1.7	-73.9	6.9
O=C(c1cccs1)N1CCC(c2nc3c(nnn3Cc3ccccc3)c(=O)[nH]2)CC1	0.9	1.2	0.4	59.0*	8.8
CCCn1cc(SCC(=O)Nc2nnc(C)s2)c2ccccc21	0.7	1.1	0.4	63.0*	29.4
Oc1ccc(N2CCN(C(c3cccnc3)c3nnnn3Cc3ccccc3)CC2)cc1 (stereo not given)	0.5	1.4	0.4	57.1*	52.2*
O=C1CSc2ccc(C(=O)N3CCN(c4ccccn4)CC3)cc2N1	0.8	1.1	0.8	19.9	23.6
C=CCn1c(SCc2ccccc2)nnc1-c1cccnc1	0.6	0.7	1	-4.4	35.6
Cc1ccccc1C(=O)c1cccn1CC(=O)NCc1ccc2c(c1)OCO2	0.4	0.7	0.3	73.7*	61.7*
CC1=C(C#N)CCC(=O)N1Cc1ccc(C)cc1	0.4	1	0.8	18.3	60.8*
COC(=O)C1=C(C)N(CCC2=CCCCC2)C(=O)C1	0	1.3	0.6	44.1	97.8*
COc1ccc(C(=O)Nc2ccc3oc(Cc4ccc(Cl)cc4)nc3c2)cc1OC	0.9	1.5	0.8	20.6	9.9
Cn1c(C(O)c2ccc3c(c2)OCO3)nc2ccccc21 (stereo not given)	0	1.4	0.4	62.5*	97.1*
COc1cc(NC(=O)CCN2CCN(Cc3ccccc3)CC2)cc(OC)c1	1	1.3	1	2.5	4.3
COc1ccc(Cc2nnc(NC(=O)c3c(-c4ccccc4)noc3C)s2)cc1	0.2	1.2	0.1	93.1*	84.0*
O=S1(=O)CCC(N2CCOCC2)C1 (stereo not given)	1.1	0.8	0.9	9.4	-6.5
CCc1c(C)nc(Nc2nc(C)c3cc(OC)ccc3n2)[nH]c1=O	0.9	1.3	0.9	13.5	9.8
CC(C)OC(=O)CSc1nnc(-c2cnccn2)n1-c1ccc(Cl)cc1	0.6	1.7	0.6	35.5	37.1
COc1ccc(-c2nn(CC(=O)Nc3ccc(Cl)c(Cl)c3)c(=O)c3ccccc23)cc1	0.7	1.3	0.1	87.2*	33.3
CSc1nc(N)nc(SCC(=O)c2ccccc2)c1C#N	1	1	0.8	24.6	4.1
Cc1ccc(-c2nnc(SCC(=O)Nc3ccc4c(c3)oc3ccccc34)n2C)c(Cl)c1	0.8	0.8	0.4	59.0*	23.7
CCOc1cc(NC(=S)NCC2CCCO2)c(OCC)cc1NC(=O)c1cccc(C)c1 (stereo not given)	.	1	0.9	14.9	.
SMILES	CYP2C19 act	PLAP act	CYP2C9 activ	CYP2C9 inh	CYP2C19 inh
CCOc1cccc2sc(NC(=O)c3ccc(Br)s3)nc12	1.1	1.3	0.8	23.9	-7.4
COc1ccccc1NC(=O)COc1ccc(/C=N/NC(=O)CSCc2ccc(Cl)cc2)cc1	0.4	1.1	0.3	66.4*	62.7*
COc1ccccc1C1N(c2cc(Cl)ccc2OC)C(=O)C2CCCN21 (stereo not given)	0.7	1.5	1.6	-58.8	31.9
CCC(=O)Nc1ccc(-c2nnc(-c3ccccc3)o2)cc1	1	1	1.1	-5.6	-4.1
CCc1nnc(NC(=O)CSc2nnc(-c3ccccc3OC)n2-c2ccc(C)cc2)s1	0.2	1.3	0.3	71.6*	77.4*
COc1ccc(N2CC(O)=C(c3n(C)c4ccccc4[n+]3C)C2=N)cc1	1.1	0.9	1.1	-11.2	-13.0
CN(C1CCCCC1)S(=O)(=O)c1ccc(-n2cnnn2)cc1	0	0.9	0.7	25.4	99.7*
C/C(CCC12CC3CC(CC(C3)C1)C2)=N\NC(N)=S	1.2	0.9	0.9	7.9	-15.3
CCCCC(=O)N(c1ccc(OCC)cc1)C1C=CS(=O)(=O)C1 (stereo not given)	0.6	0.8	0.8	19.4	35.8
O=C(CSc1oc(-c2ccco2)nc1S(=O)(=O)c1ccc(Cl)cc1)NCC1CCCO1 (stereo not given)	0.2	1.7	0.6	35.4	75.7*
Cc1cccc(N2CCN(C(=O)c3cc4n(n3)C(C(F)(F)F)CC(c3ccco3)N4)CC2)c1C (stereo not given)	1	1.2	0.1	88.1*	0.6
COc1cccc(C2C(C(=O)c3cccs3)=C(O)C(=O)N2CCCn2ccnc2)c1OC (stereo not given)	0.2	1.6	0.1	88.6*	77.2*
O=C(CSc1nc(-c2ccncc2)nn1CC(=O)N1CCCCC1)NC1CCCC1	0.4	1	0.2	78.7*	63.5*
CN(Cc1ccccc1)Cc1nc2c(c(=O)n(C)c(=O)n2C)n1CCCc1ccccc1	0.2	1.1	0.1	93.8*	82.9*
CCc1ccc(CN2CC(C(=O)O)CC2=O)cc1 (stereo not given)	0.6	1.1	1.2	-18.9	43.3
COc1ccc(OC)c(CCNC(=O)C2CCN(c3nnc(-n4cccc4)s3)CC2)c1	0.1	1.6	0.3	65.4*	92.7*
Cc1cccc(NC(=O)NC(C)C(c2cccs2)N2CCOCC2)c1 (stereo not given)	0.2	1.6	0.6	44.5	82.6*
Cc1ccc(C2SCC(=O)N2Cc2cn3ccsc3n2)o1 (stereo not given)	0.7	1.6	1.1	-12.2	26.6
Cc1ccc(C(=O)/C=C/c2cn(CN3CCN(C)CC3)c3ccccc23)cc1	0.7	1.1	0.2	79.2*	31.8
CCn1cc(C(=O)NCc2ccco2)c(=O)c2cc(S(=O)(=O)N3CCC(C)CC3)ccc21	0.9	1.4	0.3	65.5*	12.7
CN(C)CC(O)COc1cc2ccccc2cc1C(=O)N1CCCCC1 (stereo not given)	0.9	1.6	0.9	13.9	7.0
Cc1nc(-c2cccc(NS(=O)(=O)c3cccc4ccccc34)c2)cs1	0	1.5	1.1	-5.6	97.5*
O=C(C[n+]1cc2ccccc2c2ccccc21)c1ccccc1	0.4	.	0.3	72.4*	55.3*
CCCc1nc2oc3c(NCc4ccccn4)ncnc3c2c2c1COC(C)(C)C2	0.7	1.5	0.5	51.7*	29.5
Cc1cnc(NC(=O)c2ccc(-c3nc4ccccc4s3)o2)s1	0.2	1.7	0.4	56.3*	75.4*
Cc1ccc2cc3c(NC(=O)c4ccco4)nn(CC(C)C)c3nc2c1	1	0.9	1	1.7	3.6
CC(C)NC(=O)CCNS(=O)(=O)c1ccc(Br)cc1	0.5	1.2	1.8	-75.7	50.1*
